Measured values: PubChem BioAssay (NCI)
This is part of a sample that, as a whole, favours compounds with a hit. Of some 79,000 tested, about 15% had one in any assay. Cut-off read from the data, not from the text of the source: active = growth inhibition above about 70%; inactive = the rest.

How the values were obtained:
[1] = NCI Yeast Anticancer Drug Screen. Data for the rad50 strain (AID 155);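 note: 0% = growth of vehicle-only cultures of the same strain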; details: S. cerevisiae rad50 strain growth inhibition; at 50.0 µM; hits give high values
In short: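 Growth of the mutant yeast was measured after compound exposure and referenced to vehicle-treated cultures.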

[2] = NCI Yeast Anticancer Drug Screen. Data for the mec2-1 strain (AID 157); details: S. cerevisiae mec2-1 strain, at 50.0 µM, hits give high values
In short: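 Mutant yeast (mec2-1) grown with compound; growth inhibition relative to vehicle control reported.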

[3] = NCI Yeast Anticancer Drug Screen. Data for the sgs1 mgt1 strain (AID 161);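 note: 0% = growth of cultures given vehicle only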; details: S. cerevisiae sgs1 mgt1 strain, at 50.0 µM, hits give high values
In short: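 Yeast cells carrying a defined DNA-repair defect were exposed to test compounds. Growth inhibition was measured relative to vehicle-treated controls.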

[4] = NCI Yeast Anticancer Drug Screen. Data for the cln2 rad14 strain (AID 165);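 note: 0% = growth equal to vehicle treated cultures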; details: S. cerevisiae cln2 rad14 strain, at 50.0 µM, hits give high values
In short: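 Readout is yeast growth inhibition versus vehicle-treated controls, using a strain with cln2 and rad14 alterations exposed to compound.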

[5] = NCI Yeast Anticancer Drug Screen. Data for the bub3 strain (AID 167); details: S. cerevisiae bub3 mutant strain, at 50.0 µM, hits give high values
In short: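 Whole-cell yeast assay. The mutant strain was incubated with compounds, and growth inhibition was determined by comparison with vehicle-treated cells.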

Measured: growth inhibition

Cc1c(O)cc(O)c(C)c1C
inactive: [1] -0.3% | [2] -23.3% | [3] -8.6% | [4] -2% | [5] 9.8%

CCN(CC)Cc1c(C)cccc1O
inactive: [1] -4.65% | [2] -4.35% | [3] -27.8% | [4] -49.5% | [5] -0.45%

CSc1nc(NC2OC(COC(C)=O)C(OC(C)=O)C(OC(C)=O)C2OC(C)=O)c2c(n1)OCC2=O (stereo not given)
inactive: [1] 2.65% | [2] -13.7% | [3] -38% | [4] 28.2% | [5] 30.9%

CNCCNc1ncc([N+](=O)[O-])s1
inactive: [1] -3.25% | [2] -9.1% | [3] -37.6% | [4] -25.1% | [5] -43%

O=C(Cc1ccccc1)Nc1cccc2ccccc12
inactive: [1] 6.15% | [2] 1.7% | [3] 0.8% | [4] 1% | [5] 22.9%

C/C(CCn1[nH]c(=O)ccc1=O)=N\N=C(N)N
inactive: [1] -13.2% | [2] -13.1% | [3] -0.65% | [4] -4.85% | [5] -1.4%

CN(C)CC(CN(C)C)C(=O)O
inactive: [1] -0.2% | [2] 2.75% | [3] -13.3% | [4] 22% | [5] -6.25%

COc1ccc2c(c1OC)C1=NCCc3cc4c(cc3C1(OC)C2=O)OCO4 (stereo not given)
inactive: [1] -7.15% | [2] 0.75% | [3] 7.05% | [4] 16.8% | [5] 13.7%

Nc1nnc(CCC(=O)Nc2cccc(C(F)(F)F)c2)n1N
inactive: [1] 4.85% | [2] 5.6% | [3] 7.3% | [4] -27.9% | [5] 9.65%

O=C(N/N=C\c1coc([N+](=O)[O-])c1)N/N=C/c1ccoc1
inactive: [1] 0.75% | [2] 14.2% | [3] 3.65% | [4] -25.7% | [5] -8.35%

CCOC(CCCl)c1ccccc1 (stereo not given)
inactive: [1] 2.45% | [2] -12.4% | [3] -39.5% | [4] 7.85% | [5] 11.1%

O=C(O)CSc1ccc2c3c(cccc13)C(=O)c1ccccc1-2
inactive: [1] -9.9% | [2] 27.4% | [3] 7.95% | [4] 26% | [5] 56.8%

Cc1cnc(N)s1
inactive: [1] 3.8% | [2] -23.9% | [3] -7.8% | [4] -24.7% | [5] -11.2%

CC(C)/C=C(/CC(C)C)C(CCC(=O)Nc1ccccc1)C(=O)Nc1ccccc1 (stereo not given)
inactive: [1] 7.9% | [2] 27.7% | [3] 4.1% | [4] 10% | [5] 1.8%

COCCCNc1ncnc2c1cnn2-c1ccc(Cl)cc1
inactive: [1] -1.3% | [2] -4.75% | [3] -0.25% | [4] 9.8% | [5] -9.45%

O=C(Cc1n[nH]c(=S)nc1CC(=O)c1ccccc1)c1ccccc1
inactive: [1] -2.05% | [2] 0.85% | [3] 5.2% | [4] -17.5% | [5] -27.9%

O=C1c2cccc3cccc(c23)C(=O)N1Cc1ccco1
inactive: [1] 41.4% | [2] 36.2% | [3] 45% | [4] 44.5% | [5] 40.2%

Brc1nc2c3ccccc3ncn2c1Br
inactive: [1] 45.2% | [2] -3.05% | [3] 21.3% | [4] -4.25% | [5] 1.7%

CC1(C)CC(C2=NCCO2)CC(C)(C)N1
inactive: [1] -43.7% | [2] -29.2% | [3] -39.3% | [4] -6.45% | [5] 15.2%

O=C1N(CC2CO2)CCN1CC1CO1 (stereo not given)
inactive: [1] -22.4% | [2] -10.2% | [3] -5.3% | [4] -5.15% | [5] -20.4%

CC1CC(O)CC(C)(C)C1.CC1CC(O)CC(C)(C)C1.CC1CC(O)CC(C)(C)C1.CC1CC(O)CC(C)(C)C1.[Ti] (stereo not given)
inactive: [1] 13.9% | [2] -4.65% | [3] 23.2% | [4] 15.1% | [5] 32.5%

NC(=O)Cc1csc(Br)n1
inactive: [1] 12.9% | [2] 0.8% | [3] -6.2% | [4] -32.2% | [5] 15.4%

CC(C)(C)NC(=O)Nc1nccs1
inactive: [1] 7.8% | [2] -7.9% | [3] -6.2% | [4] -86.5% | [5] -3.9%

O=C(O)CCc1coc2ccc(O)cc12
inactive: [1] -0.45% | [2] 10.1% | [3] 8.4% | [4] -20.6% | [5] -6.1%
